# Source: article PMC7862700, “An all-to-all approach to the identification of sequence-specific readers for epigenetic DNA modifications on cytosine”
# How the values were obtained:
# Assay in all cases: DAPPL (digital affinity profiling via proximity ligation, sequencing); 10 mM Tris-HCl pH 7.5, 50 mM NaCl, 1 mM DTT, 4% glycerol, room temperature, 30 min; GST-TFs on glutathione beads, 16-mer random dsDNA library, 0.1% formaldehyde crosslink after washing; high values mean tight binding
# FLI1 = biological target: T1, FLI1 (Homo sapiens, UniProt Q01543 1-452); settings: protein: recombinant; tags: N-terminal GST; dsDNA, one strand shown
# T1 sequence: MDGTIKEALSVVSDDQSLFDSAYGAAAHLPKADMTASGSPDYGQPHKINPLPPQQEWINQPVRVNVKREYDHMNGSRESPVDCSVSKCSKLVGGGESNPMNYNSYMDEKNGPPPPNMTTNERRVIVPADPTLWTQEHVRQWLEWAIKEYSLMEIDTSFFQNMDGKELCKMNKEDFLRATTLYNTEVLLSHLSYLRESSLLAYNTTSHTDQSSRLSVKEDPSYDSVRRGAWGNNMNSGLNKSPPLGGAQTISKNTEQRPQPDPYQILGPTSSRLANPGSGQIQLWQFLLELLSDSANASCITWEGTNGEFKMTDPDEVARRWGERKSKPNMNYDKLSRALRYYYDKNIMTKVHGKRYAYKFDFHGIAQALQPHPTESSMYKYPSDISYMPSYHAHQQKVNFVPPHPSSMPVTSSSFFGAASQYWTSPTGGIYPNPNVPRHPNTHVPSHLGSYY
# Method in brief: (§1)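 Pools of DNA-barcoded human transcription factors, expressed in yeast as GST fusions on glutathione beads and combined with a tag-only sample, were incubated with 200 nmole of a 16-mer random double-stranded DNA library. Incubation took 30 min at room temperature in Tris/NaCl/DTT/glycerol buffer and was followed by washing, 0.1% formaldehyde crosslinking, proximity ligation (BsaI/T4 ligase, 1 h, 37 °C), PCR amplification and sequencing on an Illumina NextSeq500. Binding signal is the ratio of a hexamer's read frequency for a factor to its frequency for the tag-only sample.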
# ELK1 = biological target: T2, ELK1 (Homo sapiens, UniProt P19419 1-428); settings: protein: recombinant; tags: N-terminal GST; dsDNA, one strand shown
# T2 sequence: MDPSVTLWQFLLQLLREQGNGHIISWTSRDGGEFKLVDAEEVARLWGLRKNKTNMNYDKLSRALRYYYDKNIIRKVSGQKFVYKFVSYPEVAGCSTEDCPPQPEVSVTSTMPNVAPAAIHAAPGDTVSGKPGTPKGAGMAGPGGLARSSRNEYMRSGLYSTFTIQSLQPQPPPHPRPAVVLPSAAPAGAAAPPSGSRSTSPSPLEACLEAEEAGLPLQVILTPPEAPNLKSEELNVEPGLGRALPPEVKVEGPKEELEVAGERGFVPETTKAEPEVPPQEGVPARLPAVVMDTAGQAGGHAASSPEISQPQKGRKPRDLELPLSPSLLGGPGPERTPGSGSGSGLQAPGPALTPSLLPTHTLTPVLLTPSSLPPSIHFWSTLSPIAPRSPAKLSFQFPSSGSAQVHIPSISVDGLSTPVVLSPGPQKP
# Method in brief: as §1
# GABPA = biological target: T3, GABPA (Homo sapiens, UniProt Q06546 1-454); settings: protein: recombinant; tags: N-terminal GST; dsDNA, one strand shown
# T3 sequence: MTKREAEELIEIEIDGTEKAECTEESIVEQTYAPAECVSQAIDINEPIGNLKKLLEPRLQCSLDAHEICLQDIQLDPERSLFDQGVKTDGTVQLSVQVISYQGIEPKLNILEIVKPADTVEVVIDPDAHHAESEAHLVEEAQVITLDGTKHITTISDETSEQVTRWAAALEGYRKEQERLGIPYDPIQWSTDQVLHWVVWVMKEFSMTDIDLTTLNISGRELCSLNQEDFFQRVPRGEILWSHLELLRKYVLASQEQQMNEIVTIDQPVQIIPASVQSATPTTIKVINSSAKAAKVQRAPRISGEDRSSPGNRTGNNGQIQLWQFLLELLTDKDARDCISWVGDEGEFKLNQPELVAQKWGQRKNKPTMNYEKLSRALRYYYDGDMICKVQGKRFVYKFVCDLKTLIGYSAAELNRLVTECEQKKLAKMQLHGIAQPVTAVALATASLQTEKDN
# Method in brief: as §1
# ERG = biological target: T4, ERG (Homo sapiens, UniProt P11308 1-479); settings: protein: recombinant; tags: N-terminal GST; dsDNA, one strand shown
# T4 sequence: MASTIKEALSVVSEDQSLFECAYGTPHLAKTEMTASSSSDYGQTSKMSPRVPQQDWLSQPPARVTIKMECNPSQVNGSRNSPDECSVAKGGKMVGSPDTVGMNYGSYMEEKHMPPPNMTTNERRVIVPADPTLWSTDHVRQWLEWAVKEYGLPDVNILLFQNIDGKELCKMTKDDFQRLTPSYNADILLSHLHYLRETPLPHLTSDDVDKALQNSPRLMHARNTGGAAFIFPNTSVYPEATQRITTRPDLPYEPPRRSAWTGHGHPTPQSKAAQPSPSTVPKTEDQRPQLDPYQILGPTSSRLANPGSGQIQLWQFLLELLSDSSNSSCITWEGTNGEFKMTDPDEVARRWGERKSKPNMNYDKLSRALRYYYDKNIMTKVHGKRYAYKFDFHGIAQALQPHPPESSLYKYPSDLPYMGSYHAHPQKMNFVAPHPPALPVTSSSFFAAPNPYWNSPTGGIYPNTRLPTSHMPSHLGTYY
# Method in brief: as §1
# ELF1 = ELF1 (Homo sapiens, UniProt P32519 1-619); settings: protein: recombinant; tags: N-terminal GST; dsDNA, one strand shown
# Method in brief: as §1
# EHF = biological target: T5, EHF (Homo sapiens, UniProt Q9NZC4 1-300); settings: protein: recombinant; tags: N-terminal GST; dsDNA, one strand shown
# T5 sequence: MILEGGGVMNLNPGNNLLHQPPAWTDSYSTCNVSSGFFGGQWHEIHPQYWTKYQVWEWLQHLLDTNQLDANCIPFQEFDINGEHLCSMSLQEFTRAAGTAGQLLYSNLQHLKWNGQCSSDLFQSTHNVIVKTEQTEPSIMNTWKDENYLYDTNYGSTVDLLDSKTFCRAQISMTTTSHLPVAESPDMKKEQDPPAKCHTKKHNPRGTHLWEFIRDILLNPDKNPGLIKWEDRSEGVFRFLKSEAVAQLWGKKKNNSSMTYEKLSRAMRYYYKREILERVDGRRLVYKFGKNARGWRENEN
# Method in brief: as §1
# SPI1 = SPI1 (Homo sapiens, UniProt P17947 1-270); settings: protein: recombinant; tags: N-terminal GST; dsDNA, one strand shown
# Method in brief: as §1
# SPIB = SPIB (Homo sapiens, UniProt Q01892 1-262); settings: protein: recombinant; tags: N-terminal GST; dsDNA, one strand shown
# Method in brief: as §1
# ELK3 = biological target: T6, ELK3 (Homo sapiens, UniProt P41970 1-407); settings: protein: recombinant; tags: N-terminal GST; dsDNA, one strand shown
# T6 sequence: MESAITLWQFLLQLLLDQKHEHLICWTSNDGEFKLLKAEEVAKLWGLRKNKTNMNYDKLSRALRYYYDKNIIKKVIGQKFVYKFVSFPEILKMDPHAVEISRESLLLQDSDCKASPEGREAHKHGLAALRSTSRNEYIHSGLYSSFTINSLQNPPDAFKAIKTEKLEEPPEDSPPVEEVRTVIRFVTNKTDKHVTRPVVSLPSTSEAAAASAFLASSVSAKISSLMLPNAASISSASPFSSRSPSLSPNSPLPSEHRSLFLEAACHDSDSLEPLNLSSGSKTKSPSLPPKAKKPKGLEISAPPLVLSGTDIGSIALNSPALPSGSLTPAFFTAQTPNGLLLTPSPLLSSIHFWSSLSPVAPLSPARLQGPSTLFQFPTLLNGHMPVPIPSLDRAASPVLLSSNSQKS
# Method in brief: as §1
# FEV = biological target: T7, FEV (Homo sapiens, UniProt Q99581 1-238); settings: protein: recombinant; tags: N-terminal GST; dsDNA, one strand shown
# T7 sequence: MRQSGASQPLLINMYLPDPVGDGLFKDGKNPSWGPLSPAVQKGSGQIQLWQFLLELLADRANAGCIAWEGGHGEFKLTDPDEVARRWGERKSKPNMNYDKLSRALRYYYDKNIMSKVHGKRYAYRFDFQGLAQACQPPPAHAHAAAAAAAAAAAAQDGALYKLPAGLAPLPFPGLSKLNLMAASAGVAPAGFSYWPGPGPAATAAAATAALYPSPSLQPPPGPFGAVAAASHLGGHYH
# Method in brief: as §1
# ETV5 = ETV5 (Homo sapiens, UniProt P41161 1-510); settings: protein: recombinant; tags: N-terminal GST; dsDNA, one strand shown
# Method in brief: as §1
# HSF1 = HSF1 (Homo sapiens, UniProt Q00613 1-529); settings: protein: recombinant; tags: N-terminal GST; chain copies: 3; dsDNA, one strand shown
# Method in brief: as §1
# SPIC = biological target: T8, SPIC (Homo sapiens, UniProt Q8N5J4 1-248); settings: protein: recombinant; tags: N-terminal GST; dsDNA, one strand shown
# T8 sequence: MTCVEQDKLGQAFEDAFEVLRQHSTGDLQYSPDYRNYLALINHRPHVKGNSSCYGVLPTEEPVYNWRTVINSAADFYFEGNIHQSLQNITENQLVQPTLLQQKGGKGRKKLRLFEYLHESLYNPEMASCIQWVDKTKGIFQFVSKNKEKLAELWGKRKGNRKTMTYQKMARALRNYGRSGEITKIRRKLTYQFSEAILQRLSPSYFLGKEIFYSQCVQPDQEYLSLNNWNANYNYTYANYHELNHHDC
# Method in brief: as §1
# ELF4 = ELF4 (Homo sapiens, UniProt Q99607 1-663); settings: protein: recombinant; tags: N-terminal GST; dsDNA, one strand shown
# Method in brief: as §1
# ELK4 = biological target: T9, ELK4 (Homo sapiens, UniProt P28324-2 1-405); settings: protein: recombinant; tags: N-terminal GST; dsDNA, one strand shown
# T9 sequence: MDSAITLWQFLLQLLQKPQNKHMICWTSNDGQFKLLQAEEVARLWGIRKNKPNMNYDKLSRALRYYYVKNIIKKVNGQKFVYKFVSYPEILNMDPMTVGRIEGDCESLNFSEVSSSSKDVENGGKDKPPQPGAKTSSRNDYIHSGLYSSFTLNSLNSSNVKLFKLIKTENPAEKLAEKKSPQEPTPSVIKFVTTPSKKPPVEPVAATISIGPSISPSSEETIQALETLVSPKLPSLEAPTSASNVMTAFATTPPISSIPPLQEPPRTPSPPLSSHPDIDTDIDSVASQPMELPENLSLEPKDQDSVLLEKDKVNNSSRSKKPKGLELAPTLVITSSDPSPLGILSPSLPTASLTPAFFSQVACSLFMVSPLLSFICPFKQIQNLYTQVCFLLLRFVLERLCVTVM
# Method in brief: as §1
# ETV2 = biological target: T10, ETV2 (Homo sapiens, UniProt O00321 1-342); settings: protein: recombinant; tags: N-terminal GST; dsDNA, one strand shown
# T10 sequence: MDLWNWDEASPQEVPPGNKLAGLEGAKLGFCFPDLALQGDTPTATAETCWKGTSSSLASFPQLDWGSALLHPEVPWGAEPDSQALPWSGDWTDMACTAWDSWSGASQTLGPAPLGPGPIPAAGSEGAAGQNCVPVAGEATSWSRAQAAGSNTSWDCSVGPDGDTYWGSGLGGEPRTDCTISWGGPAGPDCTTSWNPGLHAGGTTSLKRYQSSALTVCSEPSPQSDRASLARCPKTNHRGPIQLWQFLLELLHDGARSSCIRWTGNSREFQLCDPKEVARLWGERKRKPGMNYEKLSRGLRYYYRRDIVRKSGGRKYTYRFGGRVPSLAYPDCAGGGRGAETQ
# Method in brief: as §1
# ELF3 = biological target: T11, ELF3 (Homo sapiens, UniProt P78545 1-371); settings: protein: recombinant; tags: N-terminal GST; dsDNA, one strand shown
# T11 sequence: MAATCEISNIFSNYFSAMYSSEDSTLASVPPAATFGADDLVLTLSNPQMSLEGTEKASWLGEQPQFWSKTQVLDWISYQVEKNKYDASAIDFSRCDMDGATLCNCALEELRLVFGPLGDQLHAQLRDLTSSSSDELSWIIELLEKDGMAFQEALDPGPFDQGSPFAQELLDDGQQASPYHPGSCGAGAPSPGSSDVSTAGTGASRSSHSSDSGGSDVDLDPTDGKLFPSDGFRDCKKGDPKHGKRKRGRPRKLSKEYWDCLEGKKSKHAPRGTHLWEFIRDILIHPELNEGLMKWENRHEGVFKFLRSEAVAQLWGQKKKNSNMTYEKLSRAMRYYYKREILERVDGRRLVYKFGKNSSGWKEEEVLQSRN
# Method in brief: as §1
# CRX = CRX (Homo sapiens, UniProt O43186 1-299); settings: protein: recombinant; tags: N-terminal GST; dsDNA, one strand shown
# Method in brief: as §1
# ETV1 = ETV1 (Homo sapiens, UniProt P50549 1-477); settings: protein: recombinant; tags: N-terminal GST; dsDNA, one strand shown
# Method in brief: as §1
# Chain of CRX (O43186 whole entry): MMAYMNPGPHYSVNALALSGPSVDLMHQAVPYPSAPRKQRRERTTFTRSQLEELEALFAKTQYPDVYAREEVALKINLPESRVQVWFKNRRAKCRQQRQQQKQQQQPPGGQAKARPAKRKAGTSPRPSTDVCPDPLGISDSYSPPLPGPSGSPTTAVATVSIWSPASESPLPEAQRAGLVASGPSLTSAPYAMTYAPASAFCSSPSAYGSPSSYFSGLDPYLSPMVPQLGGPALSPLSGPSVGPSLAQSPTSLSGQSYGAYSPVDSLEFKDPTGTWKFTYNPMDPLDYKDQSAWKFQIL
# Chain of ETV5 (P41161 whole entry): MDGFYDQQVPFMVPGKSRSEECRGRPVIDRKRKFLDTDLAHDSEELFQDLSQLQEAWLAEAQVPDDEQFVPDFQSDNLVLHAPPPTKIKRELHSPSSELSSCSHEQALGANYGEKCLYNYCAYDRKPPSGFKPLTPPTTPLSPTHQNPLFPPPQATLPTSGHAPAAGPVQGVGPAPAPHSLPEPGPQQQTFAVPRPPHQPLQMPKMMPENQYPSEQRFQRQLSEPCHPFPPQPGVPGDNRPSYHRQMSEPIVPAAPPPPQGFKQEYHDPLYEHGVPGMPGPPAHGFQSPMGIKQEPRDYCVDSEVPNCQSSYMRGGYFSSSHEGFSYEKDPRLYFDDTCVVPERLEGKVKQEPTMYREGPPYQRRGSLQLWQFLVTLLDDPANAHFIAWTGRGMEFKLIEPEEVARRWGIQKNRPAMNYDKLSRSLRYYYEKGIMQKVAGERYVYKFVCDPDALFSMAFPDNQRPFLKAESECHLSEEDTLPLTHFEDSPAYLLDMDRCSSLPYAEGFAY
# Chain of ETV1 (P50549 whole entry): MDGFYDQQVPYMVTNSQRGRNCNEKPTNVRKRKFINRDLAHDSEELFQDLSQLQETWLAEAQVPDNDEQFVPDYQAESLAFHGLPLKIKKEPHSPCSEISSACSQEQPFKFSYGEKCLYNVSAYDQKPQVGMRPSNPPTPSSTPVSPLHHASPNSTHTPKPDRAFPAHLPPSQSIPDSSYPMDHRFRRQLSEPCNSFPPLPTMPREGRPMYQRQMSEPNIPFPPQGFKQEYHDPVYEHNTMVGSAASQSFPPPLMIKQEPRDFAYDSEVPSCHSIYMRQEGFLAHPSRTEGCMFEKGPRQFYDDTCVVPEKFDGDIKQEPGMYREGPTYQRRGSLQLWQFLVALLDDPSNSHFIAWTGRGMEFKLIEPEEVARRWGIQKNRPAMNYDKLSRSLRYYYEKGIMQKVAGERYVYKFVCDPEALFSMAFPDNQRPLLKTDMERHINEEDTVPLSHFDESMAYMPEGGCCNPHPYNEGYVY
# Chain of HSF1 (Q00613 whole entry): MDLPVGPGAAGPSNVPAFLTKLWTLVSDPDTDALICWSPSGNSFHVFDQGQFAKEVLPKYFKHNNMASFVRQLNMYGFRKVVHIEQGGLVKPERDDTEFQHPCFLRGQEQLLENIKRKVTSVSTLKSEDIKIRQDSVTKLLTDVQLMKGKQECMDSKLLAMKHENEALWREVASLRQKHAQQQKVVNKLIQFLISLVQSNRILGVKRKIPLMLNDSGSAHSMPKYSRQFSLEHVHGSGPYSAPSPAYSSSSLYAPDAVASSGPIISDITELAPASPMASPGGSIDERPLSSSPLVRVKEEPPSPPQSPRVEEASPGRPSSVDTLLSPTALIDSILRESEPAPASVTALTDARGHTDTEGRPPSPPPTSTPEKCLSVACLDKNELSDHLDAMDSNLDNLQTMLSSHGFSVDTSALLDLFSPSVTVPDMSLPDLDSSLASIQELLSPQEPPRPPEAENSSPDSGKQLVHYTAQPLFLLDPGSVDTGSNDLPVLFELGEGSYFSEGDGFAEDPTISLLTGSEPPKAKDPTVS
# Chain of ELF4 (Q99607 whole entry): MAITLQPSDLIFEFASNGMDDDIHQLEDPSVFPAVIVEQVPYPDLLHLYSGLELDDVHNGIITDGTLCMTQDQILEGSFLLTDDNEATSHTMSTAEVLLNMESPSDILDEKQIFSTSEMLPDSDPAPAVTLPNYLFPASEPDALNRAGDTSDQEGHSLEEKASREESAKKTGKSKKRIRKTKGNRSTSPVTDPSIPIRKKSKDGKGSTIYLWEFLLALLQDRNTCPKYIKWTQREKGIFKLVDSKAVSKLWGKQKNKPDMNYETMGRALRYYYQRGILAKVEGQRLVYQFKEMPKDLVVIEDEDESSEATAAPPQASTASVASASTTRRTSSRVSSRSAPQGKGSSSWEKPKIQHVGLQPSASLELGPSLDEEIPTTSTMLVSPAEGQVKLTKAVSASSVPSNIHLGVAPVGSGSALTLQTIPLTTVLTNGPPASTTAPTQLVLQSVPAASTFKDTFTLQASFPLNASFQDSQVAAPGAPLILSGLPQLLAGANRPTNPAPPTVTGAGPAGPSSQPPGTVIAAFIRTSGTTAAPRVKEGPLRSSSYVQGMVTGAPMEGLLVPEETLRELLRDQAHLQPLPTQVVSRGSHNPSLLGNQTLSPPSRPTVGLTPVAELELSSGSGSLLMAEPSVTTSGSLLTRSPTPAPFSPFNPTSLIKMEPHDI
# Chain of ELF1 (P32519 whole entry): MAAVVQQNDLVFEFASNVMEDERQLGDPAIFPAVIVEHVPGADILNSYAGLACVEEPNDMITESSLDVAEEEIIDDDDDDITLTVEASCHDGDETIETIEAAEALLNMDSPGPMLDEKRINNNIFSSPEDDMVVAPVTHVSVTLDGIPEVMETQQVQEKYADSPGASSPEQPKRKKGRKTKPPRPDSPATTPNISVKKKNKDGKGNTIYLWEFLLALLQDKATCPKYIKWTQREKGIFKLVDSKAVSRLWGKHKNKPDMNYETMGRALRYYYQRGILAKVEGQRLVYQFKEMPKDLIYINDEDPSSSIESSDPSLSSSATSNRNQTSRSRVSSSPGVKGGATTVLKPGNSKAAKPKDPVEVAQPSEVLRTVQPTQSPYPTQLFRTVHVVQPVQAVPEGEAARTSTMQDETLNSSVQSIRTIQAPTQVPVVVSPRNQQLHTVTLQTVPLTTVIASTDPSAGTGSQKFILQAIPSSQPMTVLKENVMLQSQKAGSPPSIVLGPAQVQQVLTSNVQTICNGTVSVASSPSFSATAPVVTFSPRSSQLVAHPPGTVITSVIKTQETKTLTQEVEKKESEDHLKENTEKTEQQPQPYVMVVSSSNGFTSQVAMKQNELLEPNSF
# Chain of SPIB (Q01892 whole entry): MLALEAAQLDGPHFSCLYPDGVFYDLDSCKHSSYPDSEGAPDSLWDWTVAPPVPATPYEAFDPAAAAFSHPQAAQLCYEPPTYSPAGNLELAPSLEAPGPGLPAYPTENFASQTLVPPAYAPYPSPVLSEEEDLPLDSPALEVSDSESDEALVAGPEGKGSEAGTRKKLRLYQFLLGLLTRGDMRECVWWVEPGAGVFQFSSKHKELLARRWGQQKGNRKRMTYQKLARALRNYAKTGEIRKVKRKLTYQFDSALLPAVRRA
sequence,measurement,setting,value
ATAATT,binding signal,FLI1,"1.31 fold enrichment (6-mer frequency, TF over GST control)"
same,binding signal,ELK1,"1.38 fold enrichment (6-mer frequency, TF over GST control)"
same,binding signal,GABPA,"1.38 fold enrichment (6-mer frequency, TF over GST control)"
same,binding signal,ERG,"1.4 fold enrichment (6-mer frequency, TF over GST control)"
same,binding signal,ELF1,"1.27 fold enrichment (6-mer frequency, TF over GST control)"
same,binding signal,EHF,"1.37 fold enrichment (6-mer frequency, TF over GST control)"
same,binding signal,SPI1,"1.28 fold enrichment (6-mer frequency, TF over GST control)"
same,binding signal,SPIB,"1.39 fold enrichment (6-mer frequency, TF over GST control)"
same,binding signal,ELK3,"1.42 fold enrichment (6-mer frequency, TF over GST control)"
same,binding signal,FEV,"1.25 fold enrichment (6-mer frequency, TF over GST control)"
same,binding signal,ETV5,"1.37 fold enrichment (6-mer frequency, TF over GST control)"
same,binding signal,HSF1,"1.76 fold enrichment (6-mer frequency, TF over GST control)"
same,binding signal,SPIC,"1.41 fold enrichment (6-mer frequency, TF over GST control)"
same,binding signal,ELF4,"1.25 fold enrichment (6-mer frequency, TF over GST control)"
same,binding signal,ELK4,"1.33 fold enrichment (6-mer frequency, TF over GST control)"
same,binding signal,ETV2,"1.5 fold enrichment (6-mer frequency, TF over GST control)"
same,binding signal,ELF3,"1.34 fold enrichment (6-mer frequency, TF over GST control)"
same,binding signal,CRX,"2.16 fold enrichment (6-mer frequency, TF over GST control)"
same,binding signal,ETV1,"1.34 fold enrichment (6-mer frequency, TF over GST control)"
